Screening results: PubChem BioAssay, National Center for Advancing Translational Sciences (NCATS)
SARS PLP yeast – blocks SARS-CoV papain-like protease in a yeast assay; Potency, µM (doses to about 32.9 µM), inactives show at the top dose activity, positive = growth rescue, most hits filed as activators; S. cerevisiae expressing SARS-CoV PLpro, growth rescue; 330,000 compounds, 0.19% hits; calls by dose curve; note: potency is the fitted concentration of half-maximal effect; 0% is about no effect; nearly all actives have a fitted effect of over 55% in size
Shiga toxin inh – inhibitors of Shiga toxin in Vero cells; Vero cells, Shiga toxin protein synthesis inhibition reporter; inhibition, % at 38.7 µM; 290,000 compounds, 9.2% hits; AID 2315; in the data active = inhibition mostly above about 28%, no sharp cut-off; inactive = mostly below about 43%; note: 0% is about no effect
Cycloheximide cs – counter-screen hit for Shiga toxin inhibitors, cycloheximide; cell reporter, cycloheximide protein synthesis inhibition counterscreen; max response, %; 300,000 compounds, 12% hits; AID 2314; in the data active = max response mostly above about 13%, no sharp cut-off; inactive = mostly below about 14%; note: read at 38.3 µM for the half of the compounds with a filed dose; 0% is about no effect
Pf growth 96h – P. falciparum growth inhibition at 96 hours; P. falciparum luciferase reporter growth, 96 h; Potency, µM (highest dose often 28.7 µM), for inactives: top-dose activity change, negative = inhibition, usual class: inhibitors; 320,000 compounds, 6.9% hits; note: potency is the fitted concentration of half-maximal effect; % is set by controls: 0 for no effect and ±100 for the full control effect
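96 h incubation, 37 C, 5% CO2, of luciferase-reporter P. falciparum-infected RBCs (2% hematocrit, 0.05% parasitemia final) with test compounds; endpoint luminescence.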
NS1 inh – inhibitors of influenza NS1 protein function; AID 2326; 270,000 compounds, 0.4% hits; Potency, µM (highest dose often 46.1 µM), inactives show at the top dose activity, positive = more growth; calls by dose curve; note: potency is the fitted concentration of half-maximal effect; actives are rising curves; nearly all actives have a fitted effect of over 50% in size
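OD600 was taken as the measure of yeast growth restored by compound in an NS1-expressing S. cerevisiae strain. Cells had been washed out of glucose medium and diluted 1:100 into galactose -URA medium, pH 6.0.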
Pf growth 48h – P. falciparum growth inhibition at 48 hours (one generation); P. falciparum luciferase growth in erythrocytes, 48 h; Potency, µM (doses to about 28.7 µM), inactives show at the top dose activity change, negative = inhibition, hits mostly inhibitors; 310,000 compounds, 5.9% hits; AID 504832; note: potency is the fitted concentration of half-maximal effect; % is set by controls: 0 for no effect and ±100 for the full control effect
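Parasite viability was followed by luminescence of a genomically integrated firefly luciferase. Cultures held 0.1% parasitemia at 2% hematocrit (final), incubated under 5% CO2 at 37 C.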
Starred values were filed as active, the others as inactive; i = inactive; ? = inconclusive; / = no result shown; [ ] = remark or other dose. This is a sample that favours compounds with a hit; in the whole collection about 21% have one here. Unless noted, calls come from the whole dose curve; as a rule, active = well fitted inhibition curve with a large enough effect; inconclusive = small, poorly fitted or top-dose-only effect, or another doubt; inactive = no such curve, though single readings can be large or run the other way.

SMILES	SARS PLP yeast	Shiga toxin inh	Cycloheximide cs	Pf growth 96h	NS1 inh	Pf growth 48h
COc1ccc2cc(CCNC(=O)c3ccc4c(c3)OCO4)c(=O)[nH]c2c1	1%	-3	-1	10µM*	-28%	?
CCOc1ccc2c(ccc(/C=C\c3cc(C)c4cccnc4c3O)[n+]2C)c1	/	/	/	/	-41%	/
CCc1nn(C(CC)C(=O)NCCc2ccc(OC)cc2OC)c(=O)c2cc3occc3n12 (stereo not given)	1%	-2	-2	3%	21%	4%
CC(C)CC(c1nnnn1Cc1ccc(F)cc1)N1CCC(C(N)=O)CC1 (stereo not given)	0%	-6	-6	0%	/	-22%
Cc1cc(C)n(-c2nc(NCC(C)O)c3c4c(sc3n2)CCCC4)n1 (stereo not given)	-3%	32	16*	?	-117%	/
COC(=O)c1ccc(-n2c(C)cc(C(=O)COC(=O)CC3Sc4ccccc4NC3=O)c2C)cc1 (stereo not given)	-1%	26*	21*	?	13%	-21%
Nc1ccc(Cl)c[n+]1Cc1cccc2cccnc12	2%	-2	-5	?	-2%	10µM*
COc1ccc(C2CC(=O)c3c(C)nc(N4CCN(Cc5ccccc5)CC4)nc3C2)cc1OC (stereo not given)	-3%	16	3	10µM*	-1%	8.3µM*
O=C(ONC1=NCCCCC1)c1ccc(Cl)cc1	-29%	37	17*	/	-215%	?
COc1ccc(C)cc1NC(=O)c1ccc2c(SCC(=O)O)c3c(nc2c1)CCCC3	2%	4	-2	8.3µM*	-3%	?
Oc1c(N=NC(=S)Nc2ccccc2F)c2ccccc2n1Cc1ccc(Cl)cc1	2%	1	-2	71%	/	2.3µM*
O=[N+]([O-])c1cccc(-c2csc(Nc3ccccc3)n2)c1	-6%	91*	68*	?	2%	19%
COc1ccc(OC)c(NC(=O)c2cccc(NC(=O)c3ccccc3)c2)c1	-6%	21	6	223%	-10%	21%
N=c1n(CC(=O)c2cccc([N+](=O)[O-])c2)c2ccccc2n1Cc1ccccc1	-4%	15	6	15%	/	?
Nc1nc(COc2ccc3ccccc3c2)cs1	/	116*	60*	/	-213%	14%
COc1cc2c(cc1OC)CN(c1ccc([N+](=O)[O-])cc1C#N)CC2	-21%	-11	9	15µM*	6%	-7%
Cc1[nH]c2ccccc2c(=O)c1SC(F)(F)C(F)C(F)(F)F (stereo not given)	-28%	13	-3	3.3µM*	-93%	0.83µM*
CC1(C)CC(=O)C2=C(C1)Nc1ncnn1C2c1cccs1 (stereo not given)	1%	-11	2	-5%	/	-4%
O=C(NCc1ccco1)/C(=C/c1ccc(Cl)cc1)NC(=O)c1ccco1	1%	-16	-2	9%	11%	41%
COc1cccc(N=c2oc3ccc(OC)cc3cc2-c2nc3ccccc3[nH]2)c1	/	94*	40*	62%	0%	76%
C=CCn1c(-c2cccs2)nc2nc3ccccc3nc21	-4%	45*	30*	/	-71%	19%
COC(c1ccccc1)c1nnc(CCC(=O)N(C)CCOc2ccccc2)o1 (stereo not given)	0%	59*	28*	-8%	-7%	7%
CCOC(=O)C1=C(COC(=O)/C=C/c2ccc(SC)cc2)NC(=O)NC1C (stereo not given)	1%	/	/	14%	/	-4%
COc1ccccc1-c1ccc(SCC(=O)N2CCOCC2)nn1	0%	4	9	9%	/	?
COc1ccc(CNCCc2ccc(Cl)cc2Cl)cc1	-1%	-18	-3	5.9µM*	8%	7%
SMILES	SARS PLP yeast	Shiga toxin inh	Cycloheximide cs	Pf growth 96h	NS1 inh	Pf growth 48h
CN(CC(=O)Nc1ccccc1Cl)C(=O)CSc1nnc(-c2ccco2)n1C	5%	/	/	?	/	-27%
CC(O)CNCCCOc1ccccc1OCc1ccccc1 (stereo not given)	0%	-17	0	28%	0%	?
CC1(C)C2CC[C@]1(C)[C@@H](O)C2	/	/	/	-23%	/	-6%
O=C(N/N=C/c1cc(Br)cc(Br)c1O)c1cccc(N2CCCC2=O)c1	2%	-5	-2	10µM*	2%	75%
Cc1ccccc1C(=N)c1ccccc1Cc1cccc2ccccc12	/	/	/	/	-11%	/
O=c1c(Cc2ccc(Cl)cc2Cl)c(O)ccn1Cc1ccc(Cl)cc1	-25%	13	-2	?	?	4.1µM*
C/C(=N\NC(=O)c1c[nH]c2ccccc12)c1ccco1	11%	61*	71*	-32%	4%	/
NC(=O)c1cc(S(=O)(=O)N2CCCC2)ccc1OCCOc1ccccc1	-9%	/	/	?	/	?
Cc1ccc(Nc2nc3nonc3[nH]c2=O)cc1C	-22%	108*	36*	5.2µM*	-96%	46%
COc1cc(N)c(Cc2nccc3cc(OC)c(OC)cc23)cc1OC	-1%	-5	-5	6.6µM*	6%	?
CSc1nnc2c(n1)[nH]c1c(C)cccc12	4%	57	13	5.2µM*	-60%	8.3µM*
CCOc1ccc(S(=O)(=O)N2CCN(C(=O)c3cccn3C)CC2)cc1	2%	-12	-2	8%	-12%	-14%
Cc1ccc(OCc2cc(C(=O)NC(C)Cc3cccnc3)no2)cc1C (stereo not given)	-4%	98*	35*	19%	-51%	-1%
O=C(Nc1ccc(F)cc1F)c1cc2n(n1)C(C(F)(F)F)C1CCCCC1N2 (stereo not given)	-8%	84*	30*	-14%	-3%	16%
O=C(O)CSCCOc1ccc(OCCSCC(=O)O)cc1	14%	-1	-2	-7%	-6%	3%
COc1ccc(NC(=O)c2ccc3nccnc3c2)cc1	-18%	88*	37*	-3%	-4%	408%
O=C(CSc1ccc2nnc(CCNC(=O)c3ccccc3)n2n1)NCc1ccco1	-1%	-5	-2	6%	9%	10%
COc1ccc(C(=O)n2ccc(C)n2)cc1Br	-7%	-7	-3	12%	-38%	4%
CN(C(=O)Cc1ccccc1OC(=O)c1ccccc1)c1ccccc1I	/	-7	-2	/	/	/
CCc1nonc1NC(=O)c1oc2ccc(Br)cc2c1C	-2%	8	-8	26%	2%	16%
Fc1ccc(NC(=S)N2CCCCC2)cc1	-7%	-5	5	17%	16%	4%
